The record followed here is PubChem BioAssay (NCI).

What all share (assay): NCI-60 one-dose screen, 48 h (100 = growth as untreated, 0 = no growth, -100 = all killed)
What all share (settings): 10 µM unless noted

Assay [1] deals with DU-145 prostate.
Assay [2] relates to K-562 leukemia.
Assay [3] relates to MALME-3M melanoma.
The test system of assay [4] is MDA-MB-231 breast.
Assay [5] has as its system RXF 393 renal.
Assay [6] concerns SF-268 CNS.
The subject of assay [7] is SF-295 CNS.
Assay [8] concerns SF-539 CNS.
Assay [9] has as its system UACC-257 melanoma.
Assay [10] concerns M14 melanoma.
Assay [11] deals with HCT-15 colon.
Assay [12] concerns SNB-75 CNS.
In assay [13] the test system is SNB-19 CNS.
In assay [14] the test system is U251 CNS.
The subject of assay [15] is PC-3 prostate.
Assay [16] relates to SK-MEL-5 melanoma.
For assay [17], the system named is UACC-62 melanoma.
For assay [18], the system named is LOX IMVI melanoma.
The subject of assay [19] is SK-MEL-28 melanoma.
For assay [20], the system named is HT29 colon.

About 83,000 compounds went through this panel and 20% of them were active in at least one assay; those are over-represented in the sample as a whole.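 Growth was measured after 48 h exposure to one concentration of compound in 96-well plates. Values under 10 count as active.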 A number with no mark means an inactive call. The source made the active and inactive calls.

Turning to `COc1cc(Nc2ncc(F)c(Nc3ccc4c(n3)NC(=O)C(C)(C)O4)n2)cc(OC)c1OC`, the growth is 48.8% in assay [1]; 66.5% in [2]; 88.7% in assay [3]; 41.7% in assay [4]; -40.3% (active) in assay [5]; 29.8% in assay [6]. Also, the growth in assay [7] was 59.9%; in assay [8] it was -14.8% (active); in [9], 57.1%; in assay [10], 57.5%; in assay [11] it was 53.3%; in assay [12], -7.82% (active). For the same compound, the growth in assay [13] was 64.6%; in assay [14], 48.5%; in [15], 51.9%; in assay [16], 71.8%; in assay [17], 58%; in [18], 9.51% (active). Besides, in assay [19], the growth is 67.1%.

Regarding `Cn1cc(-c2cnn3c(N)c(Br)c([C@@H]4CCCNC4)nc23)cn1`, the growth in assay [1] was 37.1%; in [2], 17.9%; in assay [3], 50.4%; in [4], 35.3%; in assay [5], -2.46% (active); in assay [6] it was 60.1%. In addition, the growth in assay [7] was 24.1%; in assay [8], 22.6%; in assay [9], 70.7%; in assay [10], 33.4%; in [11] it was 60.6%; in [12], 20.5%. For the same compound, the growth was 52.1% in [13]; 61% in assay [14]; 42.8% in assay [15]; 28.6% in assay [16]; 63.7% in [17]; 72.5% in [19].

For `NC1=Nc2cc(OCCCN3Cc4ccccc4C3)c(OCC3CC3)cc2C12CCCC2`, the growth is 78.6% in assay [1]; -8.16% (active) in assay [2]; -58.3% (active) in assay [3]; 36.2% in assay [4]; 60.6% in assay [5]; 74.1% in [6]. Also, the growth in assay [7] was 64.6%; in [8], 49.2%; in assay [9], -47.2% (active); in assay [10] it was -70.2% (active); in assay [11], 25.1%; in assay [12] it was 60.3%. The growth in assay [13] is 82.4%; in [14], 49.5%; in assay [15], 45.4%; in [16], -11% (active); in assay [17], 45.7%; in assay [18], 8.85% (active). Besides, the growth in assay [19] is -44% (active).

`COc1cc(CCc2cc(NC(=O)c3ccc(N4C[C@@H](C)N[C@@H](C)C4)cc3)n[nH]2)cc(OC)c1`: the growth in assay [1] was 37.7%; in assay [2] it was 8.61% (active); in assay [3], 26.6%; in [4], 44.2%; in assay [5], -10.1% (active); in [6], 39.4%. The growth is 62.4% in assay [7]; 16.9% in assay [8]; 3.28% (active) in assay [9]; 18% in assay [10]; 53.5% in [11]; 6.83% (active) in [12]. Besides, the growth in [13] was 83.4%; in assay [14] it was 45.2%; in assay [15], 47.2%; in assay [16] it was 17.3%; in [17], 45.4%; in assay [18], -30.9% (active). In addition, the growth in assay [19] was 35.7%.

For `COC(=O)CCCNc1c(-c2c(O)c(O)cc3c(O)c(-c4c(C)cc5c(-c6nc7ccccn7c6NCCCC(=O)OC)c(O)c(O)cc5c4O)c(C)cc23)nc2ccccn12`, the growth is 29.6% in assay [1]; 11% in [2]; 39.9% in [3]; 56.1% in [4]; 32.9% in assay [5]; 25.3% in [6]. Also, the growth in assay [7] was 26.4%; in [8], 2.01% (active); in assay [10], 60.3%; in [11], 76.9%; in assay [20] it was 48.8%; in assay [12] it was 19.9%. Besides, the growth in assay [13] is 21.4%; in assay [14], 14%; in [15], 52.7%; in [16], 76.2%; in [17], 41.4%; in [18], 18%. Further, in assay [19], the growth is 39.7%.

On to `CN1CCN(Cc2ccc(NC(=O)c3[nH]ncc3Nc3ncnc4sc5c(c34)CCCC5)cc2)CC1`, for which the growth was -86.7% (active) in assay [1]; -60.6% (active) in assay [2]; -75.4% (active) in assay [3]; -57.8% (active) in assay [4]; -92.9% (active) in [5]; -44.3% (active) in [6]. Further, the growth in assay [7] is -87.9% (active); in assay [8], -100% (active); in [10] it was -95.2% (active); in assay [11], -69.3% (active); in assay [20] it was -36.9% (active); in assay [12] it was -94.2% (active). The growth in [13] was -88.8% (active); in [14], -84.2% (active); in [15] it was -77.8% (active); in assay [16], -99.9% (active); in assay [17], 4.67% (active); in [18] it was -91.7% (active). Besides, in assay [19], the growth is -78.9% (active).

In the case of `Clc1ccc2c(NCCNc3nc(N4CCCC4)nc4ccccc34)ccnc2c1`, the growth in assay [1] is 5.1% (active); in assay [2], -24.9% (active); in assay [3], -69.6% (active); in assay [4] it was -60.7% (active); in assay [5], -56.9% (active); in assay [6], 16.2%. Besides, the growth in assay [7] was -73.1% (active); in assay [8], -92.6% (active); in assay [10] it was -71.5% (active); in [11], -34.5% (active); in assay [20], -27.2% (active); in [12] it was 12.5%. Also, the growth was 25.1% in assay [13]; -44% (active) in [14]; 21.9% in assay [15]; -97.1% (active) in assay [16]; -56.6% (active) in [17]; -85.7% (active) in assay [18]. For the same compound, in assay [19], the growth is -54.2% (active).

Turning to `CC12O[C@H](C[C@@H](OC(=O)CCC(=O)O)[C@H]1O)n1c3ccccc3c3c4c(c5c6ccccc6n2c5c31)C(=O)NC4=O`, the growth is 41.8% in assay [1]; 44.5% in assay [2]; -21.6% (active) in assay [3]; 64.3% in assay [4]; -3.02% (active) in assay [5]; 46.4% in assay [6]. The growth was 13.1% in assay [7]; -8.98% (active) in assay [8]; -6.7% (active) in assay [10]; 15% in [11]; 21.2% in assay [20]; -8.7% (active) in assay [12]. The growth was 43.2% in [13]; 50.6% in assay [14]; 48% in assay [15]; -6.1% (active) in assay [17]; 15.9% in [18]; 33.8% in assay [19].

In the case of `Cc1ccc(-c2cc3c(SCC(=O)Nc4cc(C(F)(F)F)ccc4Cl)nccn3n2)cc1`, the growth was 25.6% in assay [1]; -10.4% (active) in assay [2]; -69.5% (active) in assay [3]; 13.4% in assay [4]; 13.5% in [5]; 56.5% in [6]. The growth in assay [7] is 38.1%; in [8] it was 53.9%; in assay [10] it was 50.6%; in assay [11] it was 20.1%; in [20], -18.8% (active); in assay [12], 95.3%. Also, the growth is 102% in assay [13]; 60% in assay [14]; 41.1% in assay [15]; 48.1% in assay [16]; 97.5% in assay [17]; -6.48% (active) in assay [18]. In addition, the growth in assay [19] was 84.8%.

Turning to `CC(C)=CCc1cc2c(cc1O)C1=C(C(=O)C3=C(NCCS3(=O)=O)C1=O)C(C=C(C)C)O2` (configuration not stated), the growth is 41.2% in [1]; 8.83% (active) in [2]; -42.9% (active) in assay [3]; 12.1% in assay [4]; 57.2% in assay [5]; 0.726% (active) in assay [6]. The growth in assay [7] was 91.7%; in assay [8], 20%; in assay [10], 3.7% (active); in [11], 39.8%; in assay [20], 47.9%; in assay [12] it was 71.4%. Also, the growth was 31.7% in assay [13]; 1.89% (active) in [14]; 16.4% in assay [15]; 5.34% (active) in [16]; 28.2% in assay [17]; 4.56% (active) in assay [18]. The growth in assay [19] is 24.3%.

As for `Cc1cc(N2CCOCC2)nc(N(CCNc2ccnc3cc(Cl)ccc23)Cc2cccs2)n1`, the growth in [1] was 42%; in assay [2], 2.63% (active); in [3], -18.4% (active); in [4], -0.994% (active); in [5] it was -46.5% (active); in assay [6] it was 43.8%. For the same compound, the growth in assay [7] was -54% (active); in assay [8], -65.7% (active); in [10], 3% (active); in assay [11] it was 17.8%; in assay [20], -43.1% (active); in assay [12], -18.1% (active). Besides, the growth is 56.5% in assay [13]; -10.5% (active) in assay [14]; 24.4% in [15]; -4.8% (active) in assay [16]; -24.6% (active) in assay [17]; -72.1% (active) in assay [18]. In assay [19], the growth was 11.6%.

Consider `Cc1cc2c(-c3nc4ccccn4c3NC3CCCCC3)c(O)c(O)cc2c(O)c1-c1c(C)cc2c(-c3nc4ccccn4c3NC3CCCCC3)c(O)c(O)cc2c1O`, for which the growth was 32.3% in [1]; 10.2% in assay [2]; 42.5% in assay [3]; 26.5% in assay [4]; 39% in [5]; 38.2% in assay [6]. Further, the growth in assay [7] was 16.6%; in assay [8], 16.9%; in assay [10], 16.5%; in assay [11], 19.9%; in assay [20], 25.7%; in [12], 28%. Besides, the growth in assay [13] was 25.3%; in assay [14], 19.8%; in [15], 18.4%; in assay [16] it was 23.9%; in assay [17], -1.66% (active); in assay [18] it was 27.4%. In addition, in assay [19], the growth was 38.9%.

For the compound `COC(=O)[C@]12CC[C@@H](C)[C@H](C)[C@@H]1C1=CC[C@@H]3[C@@]4(C)C[C@@H](OC(=O)/C=C/c5ccccc5)[C@H](O)[C@@](C)(CO)[C@@H]4[C@H](O)C[C@@]3(C)[C@]1(C)CC2`, the growth in assay [1] was 9.11% (active); in [2], 1.96% (active); in [3] it was 3.65% (active); in assay [4], -72.7% (active); in [6] it was 17.4%; in assay [7] it was -16.4% (active). Further, the growth was -49.1% (active) in [8]; 16% in assay [10]; -20.9% (active) in assay [11]; -49.3% (active) in assay [20]; 44.1% in assay [12]; 14.3% in [13]. For the same compound, the growth is -28.5% (active) in [14]; 11.3% in assay [15]; 18.3% in assay [16]; 21.4% in [17]; -96.4% (active) in assay [18].

As to `COc1cc(-c2cc(-c3ccc(Nc4ccnc5cc(Cl)ccc45)cc3)nc(N3CCOCC3)n2)cc(OC)c1OC`, the growth in [1] was 4.95% (active); in assay [2], 7.37% (active); in assay [3], -22.4% (active); in [4] it was -15.4% (active); in [5] it was -8.41% (active); in [6], 11.2%. Besides, the growth in assay [7] was 6.95% (active); in [8] it was 32.9%; in assay [10] it was -22.2% (active); in assay [11] it was -29.8% (active); in assay [20], -21.8% (active); in assay [12] it was -25.3% (active). Further, the growth in [13] is 28.8%; in [14], -57.1% (active); in assay [15] it was -5.02% (active); in assay [16] it was 28%; in assay [17], 70.1%; in assay [18], 4.79% (active). For the same compound, in [19], the growth is 7.13% (active).
